Assay outcomes (PubChem)
RECQ1 helicase – inhibitors of human RECQ1 DNA helicase | RECQ1 DNA unwinding, red fluorescence kinetic read | P46063 | 0.54% of 240,000 active | Potency, µM (titrated, usually from 57.3 µM), actives largely listed as inhibitors; further: nearly all actives have a fitted effect of over 30% in size
Target sequence (P46063 whole entry, looked up): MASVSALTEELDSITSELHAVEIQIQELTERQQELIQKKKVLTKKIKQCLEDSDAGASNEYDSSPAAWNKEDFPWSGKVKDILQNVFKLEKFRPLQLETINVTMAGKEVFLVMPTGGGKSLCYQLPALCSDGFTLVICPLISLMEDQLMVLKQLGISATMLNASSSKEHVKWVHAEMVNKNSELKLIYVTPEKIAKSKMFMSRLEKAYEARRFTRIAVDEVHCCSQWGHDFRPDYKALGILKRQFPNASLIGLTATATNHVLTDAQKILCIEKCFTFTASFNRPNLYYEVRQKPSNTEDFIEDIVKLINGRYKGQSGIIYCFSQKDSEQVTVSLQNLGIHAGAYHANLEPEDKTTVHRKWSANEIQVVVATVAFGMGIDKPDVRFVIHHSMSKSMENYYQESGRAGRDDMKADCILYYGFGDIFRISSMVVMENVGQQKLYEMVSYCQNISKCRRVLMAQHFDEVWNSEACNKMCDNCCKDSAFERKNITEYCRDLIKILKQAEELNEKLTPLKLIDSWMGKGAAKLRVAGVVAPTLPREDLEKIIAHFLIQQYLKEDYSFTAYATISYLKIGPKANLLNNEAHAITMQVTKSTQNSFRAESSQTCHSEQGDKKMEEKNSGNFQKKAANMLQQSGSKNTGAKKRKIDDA
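50 nM RECQ1T1 preincubated 15 min with compound in Tris pH 8.0 buffer with MgCl2, DTT, Tween-20 and 2.5 ug/ml poly(dI-dC); started with 200 nM TAMRA/BHQ-2 forked duplex and 2 mM ATP. Unwinding read as fluorescence (525/598 nm), two reads 2 h apart.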
BLM inh – inhibitors of human Bloom syndrome helicase BLM; recombinant BLM DNA unwinding, fluorescence dequenching; P54132; Potency, µM (top dose mostly 56.1 µM), actives largely listed as inhibitors; 0.2% of 350,000 active; further: nearly all actives have a fitted effect of over 35% in size
PKM2 act – PKM2 (human) enzyme activation. purified PKM2, Kinase-Glo ATP luminescence, activation; response scale: 0% is enzyme alone, no compound. Potency, µM (series often up to 57.5 µM), actives largely listed as activators. 0.34% of 260,000 active; further: nearly all actives have a fitted effect of over 55% in size
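Purified hPK-M2 (>95% pure) converted ADP (0.1 mM final) to ATP with 0.5 mM PEP in 50 mM imidazole pH7.2, KCl, MgCl2, Tween 20, BSA; 1 h at room temperature. ATP detected by Kinase-Glo luminescence.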
JMJD2E inh – inhibitors of human JMJD2E histone demethylase; B2RXH2; JMJD2E catalytic domain, FDH-coupled NADH fluorescence (FDH is formaldehyde dehydrogenase); Potency, µM (top dose mostly 57.1 µM), actives largely listed as inhibitors; 1.6% of 230,000 active; active means well fitted inhibition curve with a large enough effect, not every such curve was filed as active; inconclusive means small, poorly fitted or top-dose-only effect, or another doubt; inactive means no such curve, though single readings can be large or run the other way; further: nearly all actives have a fitted effect of over 50% in size
APE1 inh – inhibitors of human APE1 endonuclease; 0.35% of 350,000 active; AID 2517; recombinant APE1, TAMRA/BHQ-2 abasic DNA cleavage fluorescence; P27695; Potency, µM (titrated, usually from 65.8 µM), most hits filed as inhibitors; further: nearly all actives have a fitted effect of over 55% in size
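0.75 nM APE1 + cpd, 15 min RT; start w/ 50 nM TAMRA/BHQ-2 THF-abasic dsDNA; kinetic fluor 525/598 nm ×3 reads @60 s; Δ(read3−read1); normalized to DMSO and NSC13755 control wells.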
Hits are given with their value; . = inactive; ? = inconclusive; / = no result shown; ! = not confirmed by another sample; [ ] = dose if it differs, or a comment. Only a selection was taken, and hits are over-represented in it overall. Unless noted, the call rests on the fitted dose curve; in most records, active means well fitted curve in the direction sought with a large enough effect; inconclusive means small, poorly fitted or top-dose-only effect, or another doubt; inactive means no such curve, though single readings can be large; an effect the other way counts as inactive or inconclusive.

SMILES	RECQ1 helicase	BLM inh	PKM2 act	JMJD2E inh	APE1 inh
Cc1nc(N=Nc2cc([N+](=O)[O-])ccc2Cl)c(COP(=O)(O)O)c(C=O)c1O	28.2µM	.	/	/	35.5µM
Cc1cc2n(n1)C(c1ccccc1Cl)Nc1ccccc1-2 (stereo not drawn)	.	.	18µM	?	.
O=C(Cn1cc[n+](CC(=O)c2ccccc2)c1)c1ccccc1	22.4µM	.	.	.	.
N#CC(C#N)=Cc1ccc(-c2ccc(S(=O)(=O)N=C(N)N)cc2)o1	.	.	17.8µM	.	.
O=C(NC(=S)NNC(=O)c1ccccc1O)c1cccnc1	.	.	.	20µM	.
CCOC(=O)c1oc2ccccc2c1NC(=O)COc1cccc(OC)c1	.	.	.	5µM	.
COc1ccc(COC(=O)N/N=C2/C[C@@H](O)[C@@H](O)[C@@H]3[C@@H]4C(=O)N(C5CCCCC5)C(=O)[C@H]4CC[C@@H]23)cc1	.[11.5 µM]	.[12.4 µM]	/	/	.[12.4 µM]
S=c1nc(-c2ccccc2Br)[nH][nH]1	.	.	.	14µM	.
COC(=O)/C=C\c1cc(O)ccc1O	.	.	/	32µM	?
CC(=O)N[C@H](CS)C(=O)O	.	.	/	?	.
CCn1nnnc1-c1ccc(OC)c(S(=O)(=O)NCc2ccccc2)c1	.	.	.	.	.
COCCNC(=S)N/N=C/c1ccccc1C(=O)O	.	.	.	.	.
CCc1ccc(-n2c(C)cc(/C=N/NC(=O)OC)c2C)cc1	.	.	.	10µM	.
CC(=O)N[C@@H](CS)C(=O)O	.	.	.	25.1µM!	.
CC(C)CC(=O)N[C@H](C(=O)N[C@H](C(=O)N[C@@H](CC(C)C)[C@@H](O)CC(=O)N[C@@H](C)C(=O)N[C@@H](CC(C)C)[C@@H](O)CC(=O)O)C(C)C)C(C)C	31.6µM!	.	.	.	.
CN(C)c1ccc(C(=C2C=CC(=[N+](C)C)C=C2)c2ccc(N(C)C)cc2)cc1	10µM	22µM!	/	?	?
Cc1cc2c(c(C)c1Cl)C(c1ccc3c(c1)OCO3)CC(O)(c1ccccc1)O2 (stereo not drawn)	.	.	/	/	.
O=C(/C=C/c1ccc([N+](=O)[O-])cc1)NCCc1ccccc1	.	.	.	.	.
C=C1[C@@H]2CC[C@@H](C2)C1(C)C	/	/	/	/	.
Cc1cc(N2CCN(S(=O)(=O)c3ccc4ccccc4c3)CC2)n2ncnc2n1	.	.	18µM	?	.
CC[C@H](C)[C@H](NC(=O)[C@@H](NC(=O)[C@@H](CC(=O)NO)Cc1ccccc1)[C@@H](C)CC)C(=O)O	.	.	/	/	.
CCN1CCN(c2c(/C=C3\SC(=S)N(Cc4ccco4)C3=O)c(C)c(C#N)c(=O)n2C)CC1	.	.	.	12.6µM	.
CCc1cccc(NS(=O)(=O)c2ccc3c(c2)oc(=O)n3C)c1	.	.	3.2µM	.	.
Nc1c2ccccc2nc2ccccc12	.	.	.	?	?
CC(C)Cc1nc(N2CCN(C(=O)c3ccco3)CC2)c(C#N)c2c1CCC2	.	.	22.4µM	?	.
SMILES	RECQ1 helicase	BLM inh	PKM2 act	JMJD2E inh	APE1 inh
Cc1ccc(N=Cc2cccc(O)c2O)c(C)c1	.	.	12.6µM	14.1µM	.
CC(C)(C)n1ncc2c(=O)n(Cc3ccc(F)cc3Cl)cnc21	/	/	/	/	.
Cn1c(=O)oc2cc(S(=O)(=O)Nc3ccc4c(c3)OCO4)ccc21	.	.	7.9µM	.	.
COc1ccc(S(=O)(=O)Nc2ccc3c(c2)OCO3)cc1C	.	.	.	.	.
COc1cc(/C=N/NC(=O)c2cc(-c3cccn3C)n[nH]2)cc(OC)c1OC	.	.	.	.	.
O=C1c2ccccc2-c2onc3ccc(NCCCn4ccnc4)c1c23	28.2µM	35.5µM	.	.	28.2µM
CC1(C)CC(=O)C(C(C2=C(O)CC(C)(C)CC2=O)c2ccc(Br)s2)C(=O)C1 (stereo not drawn)	.	.	?	20µM	.
CCCCC1=CC2=C(c3ccco3)C(=O)C(C)(OC(=O)c3ccc(OC)cc3)C(=O)C2=CN1Cc1ccc(OC)cc1 (stereo not drawn)	.	.[12.4 µM]	?	.[11.4 µM]	.[12.4 µM]
Cc1ccc(/C=C/C(=O)c2cc(Br)ccc2OC(=O)c2ccco2)cc1	.	.	.	.	.
CC(=O)N[C@@H](C=O)[C@H](O)[C@H](O)[C@@H](O)CO	/	/	/	/	.
C=CCc1cccc(/C=N/NC(=O)C(C)Nc2cccc(C)c2)c1O (stereo not drawn)	.	.	.	20µM	.
Cc1cc(C(=O)N/N=C/c2ccco2)n[nH]1	.	.	.	.	.
CCC(C)[C@H](NC(=O)C1CCC(CNC(=O)[C@@H]2CCCN2C(=O)OC(C)(C)C)CC1)C(=O)O (stereo partly drawn)	/	.	/	/	150µM
COC(=O)/C=C/C(=O)Nc1ccc(O)c(Cl)c1	.	.	.	.	.
CC(=O)n1cc([C@@H]2C=C(C(=O)NCc3ccccc3)O[C@H](OCCCCO)C2)c2ccccc21	.	.	.	15.8µM	.
C/C(N)=C(/C#N)C(=O)COC(=O)C1CCN(S(=O)(=O)c2cccs2)CC1	/	/	/	/	.
COc1ccc(OC)c(-c2nc3cc4ccccc4cc3nc2-c2ccccc2)c1	3.16µM	.	.	.	.
CC(C)=CCC/C(C)=C/CO/N=C1/C[C@@H](O)[C@@H](O)[C@@H]2[C@@H]3C(=O)N(C4CCCCC4)C(=O)[C@H]3CC[C@@H]12	.[11.5 µM]	.[12.4 µM]	/	/	.[12.4 µM]
Cc1ccc(S(=O)(=O)Nc2cc(C)c(O)cc2C)cc1	.	.	.	.	.
C#Cc1ccc([C@H]2C=C(C(=O)O)O[C@@H](OCc3ccc(CO)cc3)C2)cc1	.	.	.	.	32µM
CCOC(=O)Cn1nnnc1CN(Cc1ccccc1)Cc1cc2cc(CC)ccc2[nH]c1=O	.	.	.	?	.
O=C(NC(=S)NNC(=O)c1cc2ccccc2cc1O)c1ccco1	.	.	.	18µM	.
O=C(O)CSc1ncnc2scc(-c3ccccc3)c12	.	.	.	.	.
O=C(NCCOCCn1c(=O)oc2ccccc21)Nc1ccc(Cl)cc1	/	.	/	/	/
O=C(C(=O)N1CCCc2ccccc21)c1c[nH]c2ccccc12	.	.	35µM	.	.
SMILES	RECQ1 helicase	BLM inh	PKM2 act	JMJD2E inh	APE1 inh
CCCCCCCCCCCCCCCCCCCCCCCCCCCCCC	.	.	/	/	.
Clc1nc2ccccc2nc1Cl	.	/	/	/	.
CCCCCCN(C(=O)CCCCCN1C(=O)NC(c2ccc(C3CCCCC3)cc2)C(C(=O)OCc2ccccc2)=C1C)C(C(=O)NCCCC)c1ccc(OCC(=O)OC)c(C(=O)OC)c1 (stereo not drawn)	.	.	.	.	0.447µM!
CC(N)CN (stereo not drawn)	.	/	/	/	.
Cc1ccc(-c2cc(C(=O)NC3=NCCS3)c3cc(Br)ccc3n2)o1	.	.	.	8.91µM	.
O=C(/C=C/c1ccc(O)cc1)c1ccc(NC2=C(N3CCCCC3)C(=O)c3ccccc3C2=O)cc1	?	.	.	18µM	.
O=C1CC(c2ccco2)CC(O)=C1C=NCCN1CCNCC1 (stereo not drawn)	.	.	.	?	.
